What all share (experiment): NCI-60 one-dose screen, 48 h (100 = growth as untreated, 0 = no growth, -100 = all killed)
What all share (settings): 10 µM unless noted

Assay [1] has as its system SR leukemia.
For assay [2], the system named is RPMI-8226 leukemia.
Assay [3] has as its system OVCAR-8 ovarian.
The test system of assay [4] is OVCAR-5 ovarian.
Assay [5] concerns OVCAR-4 ovarian.
Assay [6] has as its system IGROV1 ovarian.
For assay [7], the system named is OVCAR-3 ovarian.
In assay [8] the test system is HS 578T breast.
In assay [9] the test system is NCI/ADR-RES ovarian.
Assay [10] relates to T-47D breast.
Assay [11] deals with BT-549 breast.
Assay [12] deals with MDA-MB-435 melanoma.
For assay [13], the system named is SW-620 colon.
For assay [14], the system named is MCF7 breast.
The test system of assay [15] is HCT-116 colon.
Assay [16] deals with HCC-2998 colon.
For assay [17], the system named is KM12 colon.
The test system of assay [18] is SK-OV-3 ovarian.

About 83,000 compounds went through this panel and 20% of them were active in at least one assay; those are over-represented in the sample as a whole.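 Assay: single dose, 48 h. Readout: percent growth (0 = no net growth; negative = cell death). Active: <10.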 A number with no mark means an inactive call. Calls of active or inactive are those of the source.

In the case of `CC(C)CN1CC(C(=O)Nc2ccc3c(c2)-c2ccccc2C3)CC1=O` (centres undefined), the growth in assay [1] was 63.4% [50 µM]; in [2], 55% [50 µM]; in assay [3], 48.5% [50 µM]; in assay [4], 69.8% [50 µM]; in [5], 71.2% [50 µM]; in [6] it was 67.9% [50 µM]. For the same compound, the growth in assay [7] is 75.6% [50 µM]; in assay [8], 28.8% [50 µM]; in assay [9], 67.7% [50 µM]; in [10], 61.5% [50 µM]; in assay [11], 65% [50 µM]; in [12], 90.2% [50 µM]. Besides, the growth was 93.3% [50 µM] in [13]; 52.9% [50 µM] in [14]; 64.1% [50 µM] in assay [15]; 64.4% [50 µM] in [16]; 74% [50 µM] in [17].
Consider `COC(=O)c1nc(-c2ccccc2)oc1S(=O)(=O)N1CCC(C(N)=O)CC1`, for which the growth in assay [1] was -3.16% (active); in [2] it was 41.3%; in assay [3] it was 83.7%; in assay [4], 76.7%; in assay [5], 61.2%; in [6], 51.4%. The growth in assay [7] is 16.2%; in assay [8], 86.7%; in assay [9], 111%; in [10], 36%; in assay [11], 76.2%; in assay [12], 59.5%. Moreover, the growth in [13] was 25.4%; in assay [14] it was 32%; in assay [15] it was 43.9%; in [16], 104%; in [17] it was 87.8%.
Take `COc1cccc(/C=C/C(=O)c2cc3c(N)c(C(=O)Nc4cccc(Cl)c4C)sc3nc2C)c1`: the growth was 7.93% (active) in assay [1]; -32.6% (active) in assay [2]; -33.4% (active) in [3]; 38.1% in assay [5]; 14.7% in [18]; -18.7% (active) in assay [6]. The growth in assay [7] is -60.5% (active); in assay [8], 4.67% (active); in assay [9], -3.64% (active); in assay [10], 9.1% (active); in [11] it was -22.3% (active); in [12], -20.4% (active). In addition, the growth in [13] is -28.7% (active); in [14], 3.5% (active); in assay [15], -34.2% (active); in assay [16], -79.8% (active); in assay [17] it was -19.6% (active).
With `NNC(=S)N/N=C/c1ccccn1`, the growth in assay [1] is 5.56% (active); in [2], 28.9%; in assay [3], 20%; in assay [5], 29.2%; in assay [6], 40.2%; in [7] it was 21.7%. The growth in assay [8] was 31.8%; in [9], 17.8%; in assay [10], 9.69% (active); in [11], 55%; in [12], 46.4%; in assay [13] it was 51.3%. Moreover, the growth is 15.7% in assay [14], 19.8% in assay [15], 28.8% in assay [16] and 29.2% in assay [17].
Take `CCOc1ccc(NC(=O)c2cc(OC)c(OC)c(OC)c2)cc1`: the growth was 24.7% in assay [1]; 27% in assay [2]; 49.5% in [3]; 65% in assay [5]; 40.6% in [18]; 53.1% in assay [6]. The growth was -3.43% (active) in assay [7]; 26.8% in assay [8]; 11.5% in assay [9]; 37.2% in [10]; 44.5% in assay [11]; 20.8% in assay [14]. Moreover, the figures for the growth in [15], in assay [16] and in assay [17] were 18%, 55.5% and 22.8%, respectively.
Regarding `CNC(=O)c1cc(Oc2ccc3nc(NC(=O)Nc4ccc(Cl)c(Cl)c4)sc3c2)ccn1`, the growth in assay [1] is 15.4%; in [2], 63%; in [3] it was -34.6% (active); in assay [5] it was -39.9% (active); in assay [18] it was 73.5%; in assay [6], 54.6%. Besides, the growth in assay [7] was 24.7%; in assay [8], -2.92% (active); in assay [9], -17.7% (active); in [10], 21.3%; in assay [11], 32.1%; in assay [12], 22.6%. Moreover, the growth in assay [13] is 50.4%; in assay [14] it was 32.2%; in assay [15], -13.3% (active); in assay [16] it was 63.4%; in assay [17], 56.8%.
Regarding `Fc1ccc(COc2ccc(Nc3ncnc4sc5c(c34)CCCC5)cc2)cc1`, the growth in assay [1] was 95.8%; in assay [2] it was 79.4%; in assay [3], 101%; in assay [5], 110%; in [18], 92.6%; in [6], 95.3%. The growth in assay [7] is 93.2%; in [8], 98.8%; in assay [9] it was 95.9%; in [10], 86.6%; in [11] it was 99.1%; in assay [12], 96.1%. The growth in assay [13] was 92%; in assay [14], 88.2%; in [15], 93.7%; in assay [16] it was 104%; in [17], 90.1%.
For `CC1(C)CC[C@]2(C(=O)N3CCOCC3)CC[C@]3(C)C(=CC[C@@H]4[C@@]5(C)C/C(=C/c6ccncc6)C(=O)C(C)(C)[C@@H]5CC[C@]43C)[C@@H]2C1`, the growth is -31.3% (active) in [1]; -33.5% (active) in assay [2]; 34% in [3]; 14.2% in assay [5]; 28.9% in [18]; 33.1% in [6]. Moreover, the growth in [7] was 16.1%; in assay [8], 27.5%; in [9], 26.2%; in assay [10], 20.2%; in assay [11], -2.62% (active); in assay [12], 6.81% (active). The growth in assay [13] is 10.4%; in [14], 8.43% (active); in [15], -32.6% (active); in [16], -24.5% (active); in [17], 6.58% (active).
Regarding `CN1C(=O)N(C)C2C1NC(=S)N2/N=C/C=C/c1ccccc1[N+](=O)[O-]` (centres undefined), the growth in assay [1] was 15.2%; in assay [2] it was 2.85% (active); in assay [3], 36.3%; in [5], 51.1%; in [18], 27%; in assay [6] it was 44.3%. The growth is 8.13% (active) in [7]; 17.1% in assay [8]; 29.1% in [9]; 22.4% in assay [10]; 68.1% in [11]; -61.7% (active) in assay [12]. In addition, the growth in assay [13] was 22.7%; in [14], 18.7%; in assay [15] it was 19.5%; in assay [16], 60.5%; in assay [17], 26.7%.
Consider `COc1cc2c(/C=C3\C(=O)Nc4ccccc43)c(C(=O)O)[nH]c2cc1C`, for which the growth in [1] was 91.3%; in assay [2], 87%; in [3] it was 103%; in [5], 95.3%; in assay [18], 129%; in [6], -10% (active). Further, the growth is 137% in assay [8]; 84.1% in [9]; 113% in assay [10]; 102% in assay [11]; 105% in [12]; 72% in [14]. Also, the growth in assay [15] is 96.5%; in [16], 103%; in assay [17] it was 99.8%.
In the case of `Cn1cc(-c2csc(-c3cn(C(=O)OC(C)(C)C)c4ccccc34)n2)c2ccnc(Cl)c21`, the growth is 26% in assay [1]; 68.7% in assay [2]; 48.2% in assay [3]; 9.63% (active) in [5]; 71.3% in assay [18]; 69.5% in [6]. The growth in [7] was 61.3%; in [8], 66.1%; in assay [9], 60%; in assay [10] it was 29.1%; in [11], 84.2%; in [12], 78.8%. In addition, the growth in [13] is 56.2%; in assay [14], 33.3%; in assay [15], 30%; in assay [16], 83.5%; in assay [17], 50.4%.
For the compound `C/C(=N\O)C(=O)NCCCCCC(=O)Nc1ccccc1`, the growth was 104% in [1]; 106% in assay [2]; 96.2% in assay [3]; 103% in assay [5]; 102% in assay [18]; 111% in assay [6]. The growth in [7] was 109%; in [8] it was 114%; in assay [9], 103%; in assay [10] it was 86.5%; in assay [11], 88.6%; in [12], 101%. Moreover, the growth is 104% in assay [13]; 95.1% in assay [14]; 100% in assay [15]; 101% in assay [16]; 103% in [17].
Regarding `Cc1c2ccccc2nc2c1ccc1cccnc12`, the growth in assay [1] is 85.9%; in assay [2] it was 64.8%; in assay [3] it was 91.7%; in [5], 51.7%; in assay [18], 116%; in assay [6] it was 15%. Further, the growth is -1.84% (active) in assay [7]; 117% in assay [8]; 60.9% in assay [9]; 35.1% in assay [10]; 96.3% in assay [11]; 83% in assay [12]. In addition, the growth in assay [13] was 93%; in [14] it was 21.7%; in [15], 56.2%; in assay [16], 87.3%; in assay [17], 78.2%.
On to `COc1ccc(/C=C/C(=O)c2cc3c(N)c(C(=O)Nc4ccc(OC)cc4)sc3nc2C)cc1`, for which the growth in assay [1] is 11.8%; in assay [2], 37.7%; in assay [3], 7.03% (active); in assay [5], 53.5%; in assay [18], 16.1%; in assay [6], 33%. Also, the growth in [7] is 2.94% (active); in assay [8], 8.09% (active); in assay [9] it was 6.34% (active); in assay [10] it was 57.2%; in [11], 24.6%; in assay [12], -23% (active). The growth in assay [13] is 19.2%; in assay [14] it was 14.3%; in assay [15] it was 16.6%; in assay [16], 15.9%; in assay [17], 13.1%.
With `O=C(O)c1cccc(N/C=C/C(=O)c2cc3cc(Br)ccc3oc2=O)c1`, the growth in [1] was 105%; in [2], 101%; in [3], 105%; in [5], 95.1%; in [18], 98.9%; in assay [6], 106%. Besides, the growth in [7] was 95.8%; in assay [8], 94.7%; in assay [9], 104%; in assay [10], 90.5%; in assay [11], 86.1%; in [12] it was 96.5%. The growth is 98.1% in assay [13]; 88.4% in assay [14]; 93.3% in assay [15]; 105% in [16]; 95.8% in assay [17].
On to `COc1cc(C(=O)/C=C/c2ccc(N3CCN(C)CC3)cc2)cc(OC)c1OC`, for which the growth in assay [1] was 91.2%; in assay [2], 107%; in assay [3], 98%; in assay [5], 101%; in assay [18], 100%; in assay [6], 94.8%. For the same compound, the growth in assay [7] is 98.6%; in [8], 94.3%; in assay [9], 95.2%; in assay [10] it was 95.8%; in [11], 100%; in assay [12], 95.5%. The growth is 88% in [13]; 96% in assay [14]; 104% in assay [15]; 101% in assay [16]; 99.3% in [17].
Consider `CCN1C(=O)N(CC)C2C1NN=c1s/c(=C\c3cc4ccccc4[nH]3)c(=O)n12` (centres undefined), for which the growth in assay [1] is 22.8%; in [2], -32.1% (active); in assay [3], -14.2% (active); in assay [5] it was 32.9%; in [18] it was 31.7%; in assay [6], 12.1%. The growth is 11.7% in [7]; 13.8% in [8]; 3.61% (active) in [9]; 2.04% (active) in assay [10]; 12.2% in assay [11]; -9.5% (active) in assay [12]. The growth in assay [13] was 19.8%; in [14], 3.88% (active); in assay [15], 9.85% (active); in assay [16], 10.3%; in assay [17], 10.3%.

Source of the values: PubChem BioAssay (NCI).
